Measured values taken from ChEMBL document CHEMBL5598561, “ASAP - In vitro binding kinetics” (2024).

Target: Nonstructural protein 3 (Zika virus) (UniProt A0A024AXB9)
Details: PRVABC59, Concentration 10.0 uM

Chain of Nonstructural protein 3 (Zika virus) (A0A024AXB9 as listed by the source): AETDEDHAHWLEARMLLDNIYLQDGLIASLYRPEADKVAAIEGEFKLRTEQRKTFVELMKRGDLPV

In the case of `Cn1ncc2c(C(=O)Nc3ccc4c(c3)CNC4)cc(Br)cc21`, the pKD (Immobilization level 10000.0 pg/mm2, Rmax 23.0 pg/mm2, ka 300646.199 M-1s-1, kd 0.327 1/s) is reported as 5.96, the pKD (Immobilization level 12000.0 pg/mm2, Rmax 66.0 pg/mm2, ka 115064.14 M-1s-1, kd 0.186 1/s) is reported as 5.79 and the pKD (Immobilization level 13000.0 pg/mm2, Rmax 35.0 pg/mm2, ka 218446.798 M-1s-1, kd 0.273 1/s) is reported as 5.9.

With `O=C1Cc2c(cccc2C(=O)Nc2ccc3c(c2)CNC3)N1` the pKD (Immobilization level 3900.0 pg/mm2, Rmax 48.0 pg/mm2, ka 37165.995 M-1s-1, kd 0.04 1/s) was 5.97 and the pKD (Immobilization level 5500.0 pg/mm2, Rmax 106.0 pg/mm2, ka 18457.516 M-1s-1, kd 0.041 1/s) was 5.65.

`N#C[C@]1(Nc2ccc3c(c2)CNC3)C(=O)Nc2ccc(Cl)cc21` was tested, and the pKD (Immobilization level 10000.0 pg/mm2, Rmax 25.0 pg/mm2, ka 264211.625 M-1s-1, kd 1.585 1/s) was 5.22, the pKD (Immobilization level 12000.0 pg/mm2, Rmax 32.0 pg/mm2, ka 105814.14 M-1s-1, kd 0.856 1/s) was 5.09 and the pKD (Immobilization level 13000.0 pg/mm2, Rmax 39.0 pg/mm2, ka 121808.508 M-1s-1, kd 1.295 1/s) was 4.97.

Compound `O=C(Nc1ccc2c(c1)CNC2)c1cc(Cl)ccc1SC1CCCC1` has a pKD (Immobilization level 10000.0 pg/mm2, Rmax 23.0 pg/mm2, ka 575465.756 M-1s-1, kd 3.5 1/s) of 5.22, a pKD (Immobilization level 12000.0 pg/mm2, Rmax 62.0 pg/mm2, ka 231361.37 M-1s-1, kd 1.925 1/s) of 5.08 and a pKD (Immobilization level 13000.0 pg/mm2, Rmax 43.0 pg/mm2, ka 253243.383 M-1s-1, kd 2.083 1/s) of 5.08.

In the case of `O=C(Nc1ccc2c(c1)CNC2)c1cc(Cl)cc2nccnc12`, the pKD (Immobilization level 10000.0 pg/mm2, Rmax 21.0 pg/mm2, ka 195303.568 M-1s-1, kd 2.342 1/s) is reported as 4.92, the pKD (Immobilization level 12000.0 pg/mm2, Rmax 40.0 pg/mm2, ka 106100.572 M-1s-1, kd 1.111 1/s) is reported as 4.98 and the pKD (Immobilization level 13000.0 pg/mm2, Rmax 32.0 pg/mm2, ka 148862.644 M-1s-1, kd 1.839 1/s) is reported as 4.91.

Work on `O=C(Nc1ccc2c(c1)CNC2)c1cc(=O)[nH]c2c(F)cccc12` yielded a pKD (Immobilization level 4900.0 pg/mm2, Rmax 18.0 pg/mm2, ka 230791.194 M-1s-1, kd 7.379 1/s) of 4.5 and a pKD (Immobilization level 5500.0 pg/mm2, Rmax 21.0 pg/mm2, ka 297955.59 M-1s-1, kd 8.334 1/s) of 4.55.

`Cc1cc(C(=O)Nc2ccc3c(c2)CNC3)c2cn[nH]c2c1` was tested, and the pKD (Immobilization level 10000.0 pg/mm2, Rmax 20.0 pg/mm2, ka 694418.255 M-1s-1, kd 0.431 1/s) was 6.21, the pKD (Immobilization level 12000.0 pg/mm2, Rmax 39.0 pg/mm2, ka 340621.404 M-1s-1, kd 0.261 1/s) was 6.12 and the pKD (Immobilization level 13000.0 pg/mm2, Rmax 29.0 pg/mm2, ka 572465.277 M-1s-1, kd 0.338 1/s) was 6.23.

With `CCS(=O)(=O)c1ccc(Cl)cc1C(=O)Nc1ccc2c(c1)CNC2` the pKD (Immobilization level 12000.0 pg/mm2, Rmax 28.0 pg/mm2, ka 273415.174 M-1s-1, kd 3.732 1/s) was 4.87.

Compound `O=C(Nc1ccc2c(c1)CNCC2)c1cc(Cl)cc2[nH]ncc12` has a pKD (Immobilization level 10000.0 pg/mm2, Rmax 29.0 pg/mm2, ka 396120.04 M-1s-1, kd 1.246 1/s) of 5.5, a pKD (Immobilization level 12000.0 pg/mm2, Rmax 39.0 pg/mm2, ka 584891.909 M-1s-1, kd 0.796 1/s) of 5.87 and a pKD (Immobilization level 13000.0 pg/mm2, Rmax 25.0 pg/mm2, ka 840035.203 M-1s-1, kd 1.038 1/s) of 5.91.

Compound `O=C(Nc1ccc2c(c1)CNC2)c1cc(Cl)nc2[nH]ncc12` has a pKD (Immobilization level 10000.0 pg/mm2, Rmax 24.0 pg/mm2, ka 257771.158 M-1s-1, kd 2.862 1/s) of 4.96, a pKD (Immobilization level 12000.0 pg/mm2, Rmax 48.0 pg/mm2, ka 216828.153 M-1s-1, kd 2.008 1/s) of 5.03 and a pKD (Immobilization level 13000.0 pg/mm2, Rmax 31.0 pg/mm2, ka 263772.69 M-1s-1, kd 2.044 1/s) of 5.11.

For `O=C(Nc1ccc2c(c1)CNC2)c1nccc2[nH]ncc12`, the pKD (Immobilization level 12000.0 pg/mm2, Rmax 10.0 pg/mm2, ka 215121.382 M-1s-1, kd 2.565 1/s) was 4.92.

In the case of `N[C@H]1CCc2cc(NC(=O)c3cc(Cl)cc4[nH]ncc34)ccc21`, the pKD (Immobilization level 12000.0 pg/mm2, Rmax 40.0 pg/mm2, ka 202508.522 M-1s-1, kd 3.352 1/s) is reported as 4.78 and the pKD (Immobilization level 13000.0 pg/mm2, Rmax 32.0 pg/mm2, ka 287481.012 M-1s-1, kd 4.268 1/s) is reported as 4.83.

For `O=C(Nc1ccc2c(c1)CNC2)c1cc(Cl)ccc1OC1CCCC1`, the pKD (Immobilization level 12000.0 pg/mm2, Rmax 40.0 pg/mm2, ka 319034.623 M-1s-1, kd 3.897 1/s) was 4.91.

Compound `NS(=O)(=O)c1cc(Cl)cc(C(=O)Nc2ccc3c(c2)CNC3)c1` has a pKD (Immobilization level 10000.0 pg/mm2, Rmax 26.0 pg/mm2, ka 224016.174 M-1s-1, kd 2.677 1/s) of 4.92, a pKD (Immobilization level 12000.0 pg/mm2, Rmax 52.0 pg/mm2, ka 213819.19 M-1s-1, kd 1.773 1/s) of 5.08 and a pKD (Immobilization level 13000.0 pg/mm2, Rmax 31.0 pg/mm2, ka 267165.084 M-1s-1, kd 2.041 1/s) of 5.12.

`CCOCCCN1Cc2ccc(NC(=O)c3cc(Cl)cc4[nH]ncc34)cc2C1` gave a pKD (Immobilization level 3900.0 pg/mm2, Rmax 34.0 pg/mm2, ka 194403.459 M-1s-1, kd 4.353 1/s) of 4.65, a pKD (Immobilization level 4900.0 pg/mm2, Rmax 26.0 pg/mm2, ka 190862.396 M-1s-1, kd 2.393 1/s) of 4.9 and a pKD (Immobilization level 5500.0 pg/mm2, Rmax 37.0 pg/mm2, ka 197216.313 M-1s-1, kd 2.701 1/s) of 4.86.

For `Cn1ncc2c(C(=O)Nc3ccc4c(c3)CNC4)cc(C3CC3)nc21`, the pKD (Immobilization level 10000.0 pg/mm2, Rmax 33.0 pg/mm2, ka 244724.506 M-1s-1, kd 7.844 1/s) was 4.49, the pKD (Immobilization level 12000.0 pg/mm2, Rmax 31.0 pg/mm2, ka 442165.646 M-1s-1, kd 5.14 1/s) was 4.93 and the pKD (Immobilization level 13000.0 pg/mm2, Rmax 33.0 pg/mm2, ka 379334.104 M-1s-1, kd 6.596 1/s) was 4.76.

With `CC(C)NC(=O)[C@H](Nc1ccc2c(c1)CNC2)c1cc(Cl)cc2[nH]ncc12` the pKD (Immobilization level 10000.0 pg/mm2, Rmax 25.0 pg/mm2, ka 625134.982 M-1s-1, kd 0.246 1/s) was 6.4, the pKD (Immobilization level 12000.0 pg/mm2, Rmax 48.0 pg/mm2, ka 290518.5 M-1s-1, kd 0.198 1/s) was 6.17 and the pKD (Immobilization level 13000.0 pg/mm2, Rmax 30.0 pg/mm2, ka 486694.476 M-1s-1, kd 0.217 1/s) was 6.35.

Work on `O=C(Nc1ccc(C2CNC2)cc1)c1cc(Cl)cc2[nH]ncc12` yielded a pKD (Immobilization level 10000.0 pg/mm2, Rmax 37.0 pg/mm2, ka 291088.891 M-1s-1, kd 2.184 1/s) of 5.12, a pKD (Immobilization level 12000.0 pg/mm2, Rmax 69.0 pg/mm2, ka 224213.878 M-1s-1, kd 1.69 1/s) of 5.12 and a pKD (Immobilization level 13000.0 pg/mm2, Rmax 34.0 pg/mm2, ka 337518.302 M-1s-1, kd 1.709 1/s) of 5.3.

Compound `O=C(Nc1ccc([C@H]2CCNC2)cc1)c1cc(Cl)cc2[nH]ncc12` has a pKD (Immobilization level 10000.0 pg/mm2, Rmax 36.0 pg/mm2, ka 266986.751 M-1s-1, kd 3.172 1/s) of 4.92, a pKD (Immobilization level 12000.0 pg/mm2, Rmax 43.0 pg/mm2, ka 228557.467 M-1s-1, kd 2.265 1/s) of 5 and a pKD (Immobilization level 13000.0 pg/mm2, Rmax 32.0 pg/mm2, ka 486506.686 M-1s-1, kd 3.313 1/s) of 5.17.

For `O=C(Nc1ccc2c(c1)CNC2)c1cncc(-c2ccccc2)c1`, the pKD (Immobilization level 4900.0 pg/mm2, Rmax 10.0 pg/mm2, ka 220188.498 M-1s-1, kd 3.981 1/s) was 4.74 and the pKD (Immobilization level 5500.0 pg/mm2, Rmax 48.0 pg/mm2, ka 177152.77 M-1s-1, kd 5.77 1/s) was 4.49.
